Data published in PubChem BioAssay (NCI).
Values joined by “and” are separate entries in the source; they are usually repeats but may differ in a detail not shown here. Identical values can stand only once. This is part of a sample that, as a whole, favours compounds with a hit. Of some 79,000 tested, about 15% had one in any assay. Values without a mark were called inactive. Active and inactive are the calls of the source. Cut-off read from the data, not from the text of the source: active = growth inhibition above about 70%; inactive = the rest.

Experiments:
[1] = NCI Yeast Anticancer Drug Screen. Data for the rad50 strain (AID 155);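 note: 0% = growth of vehicle-only cultures of the same strain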; conditions: S. cerevisiae rad50 strain growth inhibition, hits give high values
Summary of the method: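 Cells are treated with compound, grown, and their growth is then scored against vehicle-only cultures of the same repair-deficient yeast strain.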

[2] = NCI Yeast Anticancer Drug Screen. Data for the mec2-1 strain (AID 157); conditions: S. cerevisiae mec2-1 strain, hits give high values
Summary of the method: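 Yeast mec2-1 mutant treated with compound. Readout: growth inhibition vs vehicle controls.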

[3] = NCI Yeast Anticancer Drug Screen. Data for the sgs1 mgt1 strain (AID 161);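 note: 0% = growth of cultures given vehicle only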; conditions: S. cerevisiae sgs1 mgt1 strain, hits give high values
Summary of the method: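 Read-out: growth inhibition vs vehicle controls. Cells: mutant yeast strain deficient in DNA damage repair.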

[4] = NCI Yeast Anticancer Drug Screen. Data for the cln2 rad14 strain (AID 165);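 note: 0% = growth equal to vehicle treated cultures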; conditions: S. cerevisiae cln2 rad14 strain, hits give high values
Summary of the method: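 cln2 rad14 yeast strain; compound exposure; growth inhibition read vs vehicle controls.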

[5] = NCI Yeast Anticancer Drug Screen. Data for the bub3 strain (AID 167); conditions: S. cerevisiae bub3 mutant strain, hits give high values
Summary of the method: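 Part of a panel of yeast mutants defective in DNA damage repair or cell cycle regulation. Each strain is grown with compound, and inhibition is calculated relative to solvent-treated cultures.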

[6] = NCI Yeast Anticancer Drug Screen. Data for the mlh1 rad18 strain (AID 175); conditions: S. cerevisiae mlh1 rad18 strain growth inhibition, hits give high values
Summary of the method: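 Yeast w/ defined DNA-repair lesions; compound exposure; growth vs vehicle controls → % inhibition.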

[7] = at 5.0 µM (retest, dose inferred, filed as 0.5)
[8] = at 50.0 µM (retest, dose inferred, filed as 5.0)

SMILES | growth inhibition [1, 7] | growth inhibition [1, 8] | growth inhibition [2, 7] | growth inhibition [2, 8] | growth inhibition [3, 7] | growth inhibition [3, 8] | growth inhibition [4, 7] | growth inhibition [4, 8] | growth inhibition [5, 7] | growth inhibition [5, 8] | growth inhibition [6, 7] | growth inhibition [6, 8] | growth inhibition ([1]; at 50.0 µM) | growth inhibition ([2]; at 50.0 µM) | growth inhibition ([3]; at 50.0 µM) | growth inhibition ([4]; at 50.0 µM) | growth inhibition ([5]; at 50.0 µM) | growth inhibition ([6]; at 50.0 µM)
CN(C)CNC(=S)S | 98% (active) | 99% (active) | 97% (active) | 100% (active) | 100% (active) | 100% (active) | 97% (active) | 51% | 99% (active) | 100% (active) | 97% (active) | 98% (active) | – | – | – | – | – | –
COc1ccc(C(N)=O)cc1 | 14% | 2% | -3% | 0% | -5% | 3% | -3% | -11% | -6% | -5% | 16% | 24% | – | – | – | – | – | –
CNc1ncnc2nc(C)[nH]c12 | 0% | 20% | -3% | 3% | 0% | 16% | 2% | -4% | 1% | 2% | -13% | 16% | – | – | – | – | – | –
O=c1c2ccccc2ncn1O | -1% | 93% (active) | 1% | 54% | 8% | 98% (active) | 10% | 21% | 5% | 89% (active) | -12% | 81% (active) | – | – | – | – | – | –
C1CCC(CCCc2nn[nH]n2)CC1 | 20% | 53% | -1% | 64% | -2% | 51% | 1% | 44% | 1% | 78% (active) | 13% | 61% | – | – | – | – | – | –
CC(C)CNC(=O)C(C)O (centres undefined) | 13% | 88% (active) | 2% | 18% | 4% | 40% | 2% | 14% | 0% | 7% | 12% | 40% | – | – | – | – | – | –
CN(C)c1ccc(SC#N)cc1 | -4% | 92% (active) | 2% | 85% (active) | -2% | 86% (active) | 3% | 51% | 16% | 95% (active) | -20% | 87% (active) | – | – | – | – | – | –
COc1ccc(N=NC(C#N)C#N)cc1 | 32% | 95% (active) | 6% | 97% (active) | 24% | 98% (active) | 2% | 96% (active) | 1% | 98% (active) | -10% | 96% (active) | – | – | – | – | – | –
CC(=O)Nc1nc(-c2ccccc2)cs1 | 1% | 23% | -4% | 4% | -2% | 23% | 7% | -5% | -1% | 6% | -11% | 2% | – | – | – | – | – | –
CC(=O)c1ccc2c(c1)sc1cc(C(C)=O)ccc12 | 30% | 98% (active) | 15% | 98% (active) | 8% | 99% (active) | 9% | 97% (active) | 15% | 99% (active) | 23% | 98% (active) | – | – | – | – | – | –
Clc1ccc(-n2ncc3c(Cl)nc(Cl)nc32)cc1 | 98% (active) | 99% (active) | 99% (active) | 99% (active) | 100% (active) | 99% (active) | 97% (active) | 98% (active) | 99% (active) | 99% (active) | 99% (active) | 99% (active) | – | – | – | – | – | –
CC1C2c3ccccc3C(c3ccccc32)C1CO (centres undefined) | 11% | 88% (active) | 1% | 61% | 6% | 77% (active) | 4% | 71% (active) | -4% | 74% (active) | -44% | 80% (active) | – | – | – | – | – | –
CC1=C(/C=C/C(C)=C/C(=O)O)C(C)(C)CCC1 | 2% | 67% | -2% | 47% | 3% | 83% (active) | 3% | 43% | 4% | 64% | -36% | 64% | – | – | – | – | – | –
CSC(SC)=C(C#N)C(=O)Nc1cccc(Cl)c1 | 78% (active) | 97% (active) | 62% | 99% (active) | 65% | 99% (active) | 39% | 98% (active) | 65% | 99% (active) | 56% | 97% (active) | – | – | – | – | – | –
N#C/C(=N\O)C(N)=O | 19% | 87% (active) | -3% | 93% (active) | 2% | 83% (active) | -1% | 75% (active) | 3% | 86% (active) | 26% | 86% (active) | – | – | – | – | – | –
CCC(C)(C)N(CC(=O)O)CC(=O)O | -6% | -1% | 2% | -5% | 2% | -1% | 4% | -2% | 3% | -1% | -6% | 17% | – | – | – | – | – | –
O=Cc1ccc(O)c(O)c1O | -7% | 66% | -3% | 54% | -6% | 35% | 0% | 36% | 9% | 73% (active) | -30% | 86% (active) | – | – | – | – | – | –
Cc1cccc(N=NC(C#N)C#N)c1 | 30% | 95% (active) | 10% | 96% (active) | 24% | 95% (active) | -7% | 86% (active) | 1% | 94% (active) | -9% | 95% (active) | – | – | – | – | – | –
CC(C)NC(=O)C(C)O (centres undefined) | 4% | 14% | 1% | 2% | 2% | 5% | 2% | 3% | 6% | -2% | 2% | 10% | – | – | – | – | – | –
CCCCCCCCCC(=O)CCCCCCCCC | 48% | 7% | 30% | 8% | 44% | 14% | 22% | 11% | 92% (active) | 38% | 32% | 35% | – | – | – | – | – | –
CCCCC(=O)c1ccc([N+](=O)[O-])o1 | 39% | 98% (active) | 19% | 99% (active) | 26% | 100% (active) | 18% | 99% (active) | 45% | 100% (active) | 36% | 99% (active) | – | – | – | – | – | –
COc1cccc(NC(=O)c2c(SC)c(C#N)c(=O)n(N)c2N)c1 | 4% | 99% (active) | 10% | 99% (active) | 7% | 99% (active) | 7% | 98% (active) | 7% | 99% (active) | 8% | 99% (active) | – | – | – | – | – | –
COCc1c(C#N)c(Cl)nc(C)c1[N+](=O)[O-] | 14% | 76% (active) | 7% | 90% (active) | 14% | 94% (active) | 2% | 94% (active) | 8% | 97% (active) | 0% | 94% (active) | – | – | – | – | – | –
Cc1cc(C(=O)O)c(CN2C(=O)c3ccccc3C2=O)c(=O)n1C | – | – | – | – | – | – | – | – | – | – | – | – | -11.3% and -1.15% | 20.4% and -14.3% | 2.45% and -7.1% | -6.3% and 6.85% | 12.1% and -19.1% | -18.9% and 9.45%
CCCCN(CCCC)C(=O)C(C)OC(C)=O (centres undefined) | 0% | 25% | -4% | 0% | -3% | 6% | 10% | 1% | -2% | -8% | -38% | 8% | – | – | – | – | – | –
[O-][n+]1cccc2cccc(O)c21 | 2% | 61% | -1% | 16% | 1% | 48% | – | – | – | – | -12% | 49% | – | – | – | – | – | –
O=C(O)/C=C\C(=O)NNc1ccccc1 | 12% | 96% (active) | -2% | 95% (active) | 5% | 98% (active) | 10% | 82% (active) | 14% | 99% (active) | -7% | 94% (active) | – | – | – | – | – | –
Oc1ccc(/C=C/c2ccc(Cl)cc2)cc1 | -26% | 97% (active) | 5% | 98% (active) | 4% | 97% (active) | 7% | 97% (active) | – | – | 13% | 96% (active) | – | – | – | – | – | –
